# Experimental data from publication PMC11062922 (Nature Chemical Biology, 2023).
# Like-named read-outs stand apart in the source and are kept apart here.
# Columns and labels:
# AAK1 = tested on: AAK1; set-up: species or system human, MV4-11 + K-562 + COLO205 + SK-N-BE2 + OVCAR-8; settings: read-out: apparent Kd, n = 1
# BMP2K = tested on: BMP2K; set-up: species or system human, MV4-11 + K-562 + COLO205 + SK-N-BE2 + OVCAR-8; settings: read-out: apparent Kd, n = 1
# FLT3 = tested on: FLT3; set-up: species or system human, MV4-11 + K-562 + COLO205 + SK-N-BE2 + OVCAR-8; settings: read-out: apparent Kd, n = 1
# FLT4 = tested on: FLT4; set-up: species or system human, MV4-11 + K-562 + COLO205 + SK-N-BE2 + OVCAR-8; settings: read-out: apparent Kd; compound concentrations:100 nM and 1000 nM (sheet 'Samples'); n = 1
# GAK = tested on: GAK; set-up: species or system human, MV4-11 + K-562 + COLO205 + SK-N-BE2 + OVCAR-8; settings: read-out: apparent Kd; compound concentrations:100 nM and 1000 nM (sheet 'Samples'); n = 1
# NUAK1 = tested on: NUAK1; set-up: species or system human, MV4-11 + K-562 + COLO205 + SK-N-BE2 + OVCAR-8; settings: read-out: apparent Kd, n = 1
# Q6ZSR9 = Q6ZSR9 (human, UniProt Q6ZSR9); set-up: species or system MV4-11 + K-562 + COLO205 + SK-N-BE2 + OVCAR-8; settings: read-out: apparent Kd, n = 1
# Q6ZSR9, sequence (Q6ZSR9 whole entry, looked up): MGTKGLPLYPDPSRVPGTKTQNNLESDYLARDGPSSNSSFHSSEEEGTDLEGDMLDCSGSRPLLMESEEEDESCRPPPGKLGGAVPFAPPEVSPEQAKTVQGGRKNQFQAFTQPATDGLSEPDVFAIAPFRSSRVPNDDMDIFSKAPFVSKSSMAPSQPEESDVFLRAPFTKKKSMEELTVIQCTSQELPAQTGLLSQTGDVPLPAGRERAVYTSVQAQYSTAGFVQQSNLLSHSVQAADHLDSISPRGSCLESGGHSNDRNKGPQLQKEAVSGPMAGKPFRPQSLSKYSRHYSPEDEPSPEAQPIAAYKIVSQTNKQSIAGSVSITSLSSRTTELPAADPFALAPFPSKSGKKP
# CLK1 = tested on: CLK1; set-up: species or system human, MV4-11 + K-562 + COLO205 + SK-N-BE2 + OVCAR-8; settings: read-out: apparent Kd, n = 1
# CLK4 = tested on: CLK4; set-up: species or system human, MV4-11 + K-562 + COLO205 + SK-N-BE2 + OVCAR-8; settings: read-out: apparent Kd, n = 1
# CDKL5 = tested on: CDKL5; set-up: species or system human, MV4-11 + K-562 + COLO205 + SK-N-BE2 + OVCAR-8; settings: read-out: apparent Kd; compound concentrations: 100 nM and 1000 nM (sheet 'Samples'), CATDS: 7.1122593361459902E-2; n = 1
# DYRK1A = tested on: DYRK1A; set-up: species or system human, MV4-11 + K-562 + COLO205 + SK-N-BE2 + OVCAR-8; settings: read-out: apparent Kd; compound concentrations: 100 nM and 1000 nM (sheet 'Samples'), CATDS: 2.4296257212368499E-2; n = 1
# GSK3A = tested on: GSK3A; set-up: species or system human, MV4-11 + K-562 + COLO205 + SK-N-BE2 + OVCAR-8; settings: read-out: apparent Kd; compound concentrations: 100 nM and 1000 nM (sheet 'Samples'), CATDS: 3.86716280658417E-2; n = 1
# GSK3B = tested on: GSK3B; set-up: species or system human, MV4-11 + K-562 + COLO205 + SK-N-BE2 + OVCAR-8; settings: read-out: apparent Kd; compound concentrations: 100 nM and 1000 nM (sheet 'Samples'), CATDS: 6.1886578646693099E-2; n = 1
# MELK = tested on: MELK; set-up: species or system human, MV4-11 + K-562 + COLO205 + SK-N-BE2 + OVCAR-8; settings: read-out: apparent Kd, n = 1
# MYLK3 = tested on: MYLK3; set-up: species or system human, MV4-11 + K-562 + COLO205 + SK-N-BE2 + OVCAR-8; settings: read-out: apparent Kd; compound concentrations: 100 nM and 1000 nM (sheet 'Samples'), CATDS: 2.0905091895042499E-2; n = 1
# CSNK2A1;CSNK2A3 = tested on: CSNK2A1;CSNK2A3; set-up: species or system human, MV4-11 + K-562 + COLO205 + SK-N-BE2 + OVCAR-8; settings: read-out: apparent Kd; compound concentrations:100 nM and 1000 nM (sheet 'Samples'); n = 1
# CSNK2A2 = tested on: CSNK2A2; set-up: species or system human, MV4-11 + K-562 + COLO205 + SK-N-BE2 + OVCAR-8; settings: read-out: apparent Kd; compound concentrations:100 nM and 1000 nM (sheet 'Samples'); n = 1
# PRKD2 = tested on: PRKD2; set-up: species or system human, MV4-11 + K-562 + COLO205 + SK-N-BE2 + OVCAR-8; settings: read-out: apparent Kd; compound concentrations:100 nM and 1000 nM (sheet 'Samples'); n = 1
# [1] = compound concentrations:100 nM and 1000 nM (sheet 'Samples')
compound,measurement,setting,value
CN(C)CCNC(=O)Nc1ccc(N(C)c2ccnc(Nc3ccc(CS(C)(=O)=O)cc3)n2)cc1.Cl [GW830900A],potency estimated from few doses,AAK1; [1],0.82 µM
same,potency estimated from few doses,BMP2K; [1],1.22 µM
same,potency estimated from few doses,FLT3; [1],0.0399 µM
same,potency estimated from few doses,FLT4,1.24 µM
same,potency estimated from few doses,GAK,1.45 µM
same,potency estimated from few doses,NUAK1; [1],1.75 µM
same,potency estimated from few doses,Q6ZSR9; [1],0.939 µM
COc1ccc(Nc2nccc(-c3ccc(NC(=O)c4cc5cc(F)ccc5[nH]4)cc3)n2)cc1 [GSK1229496A],potency estimated from few doses,"AAK1; compound concentrations: 100 nM and 1000 nM (sheet 'Samples'), CATDS: 0.25032000609497101",1.83 µM
CS(=O)(=O)Nc1ccc(-c2ccnc3[nH]ccc23)cc1 [GSK993273A],potency estimated from few doses,AAK1; [1],1.89 µM
same,potency estimated from few doses,BMP2K; [1],2 µM
same,potency estimated from few doses,CLK1; [1],1.11 µM
same,potency estimated from few doses,CLK4; [1],1.44 µM
same,potency estimated from few doses,Q6ZSR9; [1],2.01 µM
c1cnn2ncc(-c3ccnc(Nc4ccc5c(c4)OCCO5)n3)c2c1 [GW806290X],potency estimated from few doses,"AAK1; compound concentrations: 100 nM and 1000 nM (sheet 'Samples'), CATDS: 2.3873616537329799E-2",1.08 µM
same,potency estimated from few doses,CDKL5,0.0948 µM
same,potency estimated from few doses,"CLK1; compound concentrations: 100 nM and 1000 nM (sheet 'Samples'), CATDS: 6.6494036250362598E-2",0.106 µM
same,potency estimated from few doses,"CLK4; compound concentrations: 100 nM and 1000 nM (sheet 'Samples'), CATDS: 9.8127081360261201E-2",0.0572 µM
same,potency estimated from few doses,DYRK1A,1.02 µM
same,potency estimated from few doses,"FLT3; compound concentrations: 100 nM and 1000 nM (sheet 'Samples'), CATDS: 9.3011022280108296E-2",0.0619 µM
same,potency estimated from few doses,GSK3A,0.308 µM
same,potency estimated from few doses,GSK3B,0.121 µM
same,potency estimated from few doses,"MELK; compound concentrations: 100 nM and 1000 nM (sheet 'Samples'), CATDS: 1.9268078616401899E-2",2.36 µM
same,potency estimated from few doses,MYLK3,1.69 µM
same,potency estimated from few doses,"NUAK1; compound concentrations: 100 nM and 1000 nM (sheet 'Samples'), CATDS: 2.7516933063414101E-2",0.713 µM
same,potency estimated from few doses,"Q6ZSR9; compound concentrations: 100 nM and 1000 nM (sheet 'Samples'), CATDS: 2.3514563204250299E-2",1.13 µM
CC(C)Oc1ccc2c(-c3ccnc(Nc4ccc(N5CCN(C)CC5)cc4)n3)cnn2n1 [GW696155X],potency estimated from few doses,AAK1; [1],0.0354 µM
same,potency estimated from few doses,BMP2K; [1],0.344 µM
same,potency estimated from few doses,CLK4; [1],1.57 µM
same,potency estimated from few doses,CSNK2A1;CSNK2A3,0.416 µM
same,potency estimated from few doses,CSNK2A2,0.201 µM
same,potency estimated from few doses,FLT3; [1],0.479 µM
same,potency estimated from few doses,GAK,0.454 µM
same,potency estimated from few doses,NUAK1; [1],1.03 µM
same,potency estimated from few doses,PRKD2,0.482 µM
same,potency estimated from few doses,Q6ZSR9; [1],0.0396 µM
NCC(NC(=O)c1cc(-c2cn[nH]c2)c(-c2ccnc3[nH]ccc23)s1)c1ccccc1.NCC(NC(=O)c1cc(-c2cn[nH]c2)c(-c2ccnc3[nH]ccc23)s1)c1ccccc1.O=C(O)C(F)(F)F.O=C(O)C(F)(F)F (stereo not drawn) [GSK1325775A],potency estimated from few doses,"AAK1; compound concentrations: 100 nM and 1000 nM (sheet 'Samples'), CATDS: 3.6567153264384103E-2",1.07 µM
same,potency estimated from few doses,"BMP2K; compound concentrations: 100 nM and 1000 nM (sheet 'Samples'), CATDS: 3.9732447761342798E-2",0.847 µM
same,potency estimated from few doses,"Q6ZSR9; compound concentrations: 100 nM and 1000 nM (sheet 'Samples'), CATDS: 4.0068531071680201E-2",0.829 µM
Nc1nc(Nc2ccccc2)cc(-c2ccc3c(N)n[nH]c3c2)n1 [GSK2225749A],potency estimated from few doses,AAK1; [1],0.13 µM
same,potency estimated from few doses,BMP2K; [1],0.554 µM
same,potency estimated from few doses,MELK; [1],0.823 µM
same,potency estimated from few doses,Q6ZSR9; [1],0.125 µM
CS(=O)(=O)Nc1cccc(-c2ccc3c(NC(=O)C4CC4)n[nH]c3c2)c1 [SB-742864],potency estimated from few doses,"AAK1; compound concentrations: 100 nM and 1000 nM (sheet 'Samples'), CATDS: 0.116591298752119",1.41 µM
same,potency estimated from few doses,"BMP2K; compound concentrations: 100 nM and 1000 nM (sheet 'Samples'), CATDS: 0.11349645370011199",1.51 µM
same,potency estimated from few doses,"Q6ZSR9; compound concentrations: 100 nM and 1000 nM (sheet 'Samples'), CATDS: 0.100041705724795",2.11 µM
